E coli Lon inh: inhibitors of E. coli Lon protease | hit rate 0.42% among 360,000 | inhibition, % at 7.94 µM | purified E. coli Lon protease, fluorescence polarization | P0A9M0 | AID 602123; in the data active means inhibition above about 13%, passing the limit was not always enough;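 further: 0% = enzyme with probe and DMSO and 100% = no enzyme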
Target sequence (P0A9M0 whole entry, looked up): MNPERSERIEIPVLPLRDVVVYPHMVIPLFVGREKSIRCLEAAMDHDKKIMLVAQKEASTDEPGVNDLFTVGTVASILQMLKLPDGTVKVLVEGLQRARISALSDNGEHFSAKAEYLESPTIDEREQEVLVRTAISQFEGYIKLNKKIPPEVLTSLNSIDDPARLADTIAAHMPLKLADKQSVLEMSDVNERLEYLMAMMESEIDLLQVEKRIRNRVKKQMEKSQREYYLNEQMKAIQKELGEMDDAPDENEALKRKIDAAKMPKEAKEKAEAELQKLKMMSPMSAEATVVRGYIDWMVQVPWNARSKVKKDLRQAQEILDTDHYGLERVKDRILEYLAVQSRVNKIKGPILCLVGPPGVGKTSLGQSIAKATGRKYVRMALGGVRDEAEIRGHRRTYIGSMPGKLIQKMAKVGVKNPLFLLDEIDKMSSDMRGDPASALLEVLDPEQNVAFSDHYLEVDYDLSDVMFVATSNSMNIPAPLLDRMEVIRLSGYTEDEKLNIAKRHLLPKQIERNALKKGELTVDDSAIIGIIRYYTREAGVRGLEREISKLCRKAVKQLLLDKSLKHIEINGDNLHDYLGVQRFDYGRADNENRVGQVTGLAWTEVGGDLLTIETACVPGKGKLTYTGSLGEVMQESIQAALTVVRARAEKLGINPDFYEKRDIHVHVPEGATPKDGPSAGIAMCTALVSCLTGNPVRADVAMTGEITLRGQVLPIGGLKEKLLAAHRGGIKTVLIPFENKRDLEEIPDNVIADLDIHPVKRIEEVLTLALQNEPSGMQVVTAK
C-LANA FP: blocks KSHV LANA C-terminal domain binding to DNA; MBP-C-LANA/FAM-LBS DNA binding, fluorescence polarization; inhibition, % at 9 µM; hit rate 0.078% among 340,000;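 active means highest replicate inhibition at or above 60% at 9 µM, even if other replicates fall short; inactive means all replicates below 60% inhibition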;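 further: 0% = neutral control wells and 100% = 4 µM acridine orange control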
RTF Ca sens act: cardiac RTF calcium sensitization; P19429+P45379; activation, % at 7.2 µM; IANBD-labeled TnC RTF fluorescence at EC20 calcium; 0% EC20 calcium, 100% full calcium; hit rate 0.24% among 340,000; AID 493008;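 active means activation above the mean over all tested compounds plus 3 SD, cut at about 30% in these data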;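 further: rise in fluorescence read as greater calcium sensitivity of cardiac thin filaments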
Cardiac RTF inh: cardiac RTF calcium desensitization; AID 493244; IANBD-labeled cardiac RTF, Ca2+ fluorescence; inhibition, % at 7.15 µM; P19429+P45379; hit rate 0.12% among 340,000;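 active means inhibition above the mean inhibition of all tested compounds plus 3 SD, cut at about 17% in these data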;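 further: assay run at fixed EC70 calcium of 1.6 mM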
Keap1-Nrf2 PPI: disrupts human Keap1 binding to Nrf2 peptide; Q14145; inhibition, % at 9.4 µM; Keap1 Kelch-Nrf2 peptide fluorescence polarization, 1536-well; hit rate 0.15% among 340,000; in the data active means inhibition above about 12%;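 further: human Keap1 Kelch domain with fluorescein labeled Nrf2 9mer peptide probe; 0% = neutral control wells and 100% = peptide positive control; higher means more block of Keap1 binding to Nrf2 peptide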
Keap1 TSA: binders of human Keap1 Kelch domain. shares compounds with Keap1-Nrf2 PPI. Keap1 Kelch thermal shift, delta Tm; hits give high values. max delta Tm, degrees C. hit rate 8% among 400. AID 651823; in the data active means max delta Tm above about 0.48 degrees C
Dye-only ctr: counter-screen for Keap1 thermal shift hits: dye-only artifacts; shares compounds with Keap1-Nrf2 PPI; AID 651858; 140 tested, under 10 active; Sypro Orange dye-only thermal melt, no protein, delta Tm; top dose 26 µM; delta Tm, degrees C (no concentration beside the values);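 active means at highest dose tested, delta Tm positive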
E coli Lon conf: E. coli Lon inhibition confirmation | hit rate 31% among 1,400 | inhibition, % at 7.94 µM | purified E. coli Lon, fluorescence polarization | shares compounds with E coli Lon inh; in the data active means inhibition above about 16%;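 further: 0% = enzyme with probe and DMSO and 100% = no enzyme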
An asterisk follows results filed as active; i = inactive; x = not tested or not shown; + = active, no number. Rows were chosen to be rich in hits. Some 0.74% of all compounds tested hit in one or more screens of this group.

SMILES	E coli Lon inh	C-LANA FP	RTF Ca sens act	Cardiac RTF inh	Keap1-Nrf2 PPI	Keap1 TSA	E coli Lon conf	others
CC1CCC(NC(=O)C(NS(=O)(=O)c2ccc(Br)cc2)C(C)C)CC1 (configuration not stated)	-4.2	x	x	x	x	x	x
Cc1ccc(-c2nc3ccc(C)cn3c2CC2CCCCC2)cc1	-16.3	x	x	x	x	x	x
CCc1ccc[n+](-c2[nH]c(=O)sc2/C=N/NC([S-])=Nc2ccccc2)c1	104.8*	89.3*	85.1*	-99.3	49.4*	-0.11	129.5*	Dye-only ctr=-25
FC(F)c1nc2ccccc2[nH]1	-6.5	0.0	-2.4	-1.8	-3.7	x	x
CC1(C(=O)NS(=O)(=O)Cc2ccccc2)CCN1C(=O)Cc1ccccc1Cl (configuration not stated)	-8.8	x	x	x	x	x	x
Cc1cccc(N2C(=O)c3cccc4c(N(C)CCO)ccc(c34)C2=O)c1	175.1*	67.7*	330.6*	-273.4	12.4*	-0.01	144.3*
CC(=O)OC1(C)C=Cc2ccccc2C1=NS(=O)(=O)c1ccccc1 (configuration not stated)	-6.6	x	x	x	x	x	x
CCOc1ccccc1C1C(C#N)=C(N)Oc2n[nH]c(CC)c21 (configuration not stated)	-17.1	0.2	4.8	-13.3	1.1	x	x
O=C(N/N=C/c1sc(=O)[nH]c1-[n+]1ccccc1)c1ccccc1[O-]	1.4	8.2	-2.3	-5.3	5.7	x	x
Cc1cccc(N2C(=O)c3cccc4c(N)ccc(c34)C2=O)c1	+	135.1*	+	i	74.6*	-0.12	+	Dye-only ctr=-26.4
C[N+]1(CC(=O)OC2CCCCCCCCCCC2)CCCC1	5.7	-1.3	2.6	-11.7	-0.6	x	x
Cc1cc2nc3c(=O)[nH]c(=S)[nH]c3nc2cc1NC(=O)C(F)(F)F	+	54.9	65.1*	-175.7	27.4*	-0.07	144.5*
Cc1nc2ccccc2n2c(O)c(CC(=O)O)cc12	147.6*	58.5	125.2*	-197.1	21.6*	0.46*	119.3*
CCOc1ccc(C2C(C(=O)c3cccs3)=C(O)C(=O)N2Cc2cccnc2)cc1OC (configuration not stated)	5.2	-0.1	5.2	-10.1	-5.9	x	x
CCCCCC(=O)N1C[C@H](O)[C@@H](n2cc(C3CC3)nn2)C[C@@H]1c1ccc(C)cc1	1.5	x	x	x	x	x	x
COc1ccc2ccccc2c1C(O)c1nccn1C (configuration not stated)	54.9*	54.8	84.2*	-128.8	32.9*	0.1	168.2*
CC(OC(=O)Cn1cnc2c1c(=O)n(C)c(=O)n2C)C(=O)Nc1ccc(Cl)cc1 (configuration not stated)	26.5*	-0.3	-1.0	1.1	-4.5	x	-1.6
CCOC(=O)NC(=O)C(/C=N/c1sccc1C(=O)OC)=C(\C)O	42.0*	4.0	x	x	0.6	x	5.1
O=c1[nH]c(-[n+]2ccccc2)c(/C=N/NC([S-])=Nc2ccccc2)s1	94.1*	25.9	21.3	-37.8	17.0*	-0.07	2.2
COCCCN1C(=O)C(CC(=O)NCCN2CCOCC2)CC(C(=O)N(C)C)=C1C (configuration not stated)	-3.5	x	x	x	x	x	x
COc1ccc(C2=CC(c3ccco3)n3ncnc3N2)cc1 (configuration not stated)	48.8*	39.6	82.6*	-98.3	20.5*	-0.16	69.1*	Dye-only ctr=-27.8
C=CCN1C(=O)/C(=C2/Sc3ccccc3N2CC)SC1=S	0.2	2.8	9.6	-9.3	-4.2	x	x
CCc1cc[n+](-c2nc([O-])sc2C=O)cc1	40.1*	43.2	21.9	-27.0	28.8*	-0.06	7.7
Cc1ccccc1N1C(=O)c2cccc3c(N(C)CCO)ccc(c23)C1=O	124.3*	57.4	178.7*	-152.6	13.8*	-0.02	83.9*
CCOC(=O)c1c(C)oc2c1c(C=NCCO)c(O)c1ccccc12	24.5*	7.8	24.0	-20.9	22.6*	-0.18	20.3*	Dye-only ctr=-28.7
SMILES	E coli Lon inh	C-LANA FP	RTF Ca sens act	Cardiac RTF inh	Keap1-Nrf2 PPI	Keap1 TSA	E coli Lon conf	others
COc1ccc(OC)c(NC(=O)Cc2nn(C)c(=O)c3ccccc23)c1	16.0*	-0.7	3.1	-5.4	-5.8	x	-1.9
Nc1ccc2c3c(cccc13)C(=O)N(c1ccccc1)C2=O	+	19.3	971.9*	i	31.5*	-0.06	+
O=C1c2cccc3cc([N+](=O)[O-])cc(c23)C(=O)N1/N=C/c1ccc(O)cc1O	16.6*	-0.6	4.2	-9.0	-0.5	x	19.8*
Nc1nc(Nc2ccccc2)nc(NCc2ccccc2)c1[N+](=O)[O-]	-0.1	-0.7	5.9	4.2	4.5	x	x
COc1ccc(/C=C/C(=O)N2CCN(c3ccccn3)CC2)c2ccccc12	10.8	1.2	5.0	-9.1	-5.5	x	x
COc1cccc(F)c1C(=O)NC(=O)Nc1ccc2nc(C)oc2c1	110.0*	22.4	44.6*	-75.3	2.8	x	-8.8
CCCCC1OC23CCCCC2C(C#N)(C(=N)O3)C1(C#N)C#N (configuration not stated)	25.3*	41.9	23.1	-37.5	19.9*	-0.15	0.3
Nc1cccc(N2C(=O)c3cccc4c(N)ccc(c34)C2=O)c1	+	87.9*	290.6*	-375.6	17.2*	0.04	+
O=C1N(c2cccc(Cl)c2)C(c2ccccc2)N2CCCN12 (configuration not stated)	-20.3	-1.1	16.2	-0.7	1.0	x	x
CCOc1cc(C2C(C#N)=C(N)OC(C)=C2C(C)=O)cc(Br)c1O (configuration not stated)	24.1*	47.0	19.3	-24.4	26.2*	-0.1	12.7
Cc1cc[n+](-c2[nH]c(=O)sc2/C=N/NC([S-])=Nc2ccccc2)cc1	63.3*	48.0	41.8*	-83.2	31.7*	0.09	53.4*
O=C(c1[nH]c(C(F)(F)F)nc1-c1ccccc1)N1CCc2ccccc2C1	-10.1	x	x	x	x	x	x
COc1ccc(C2CCc3cc4c(cc3C2=NOC(C)=O)OCO4)cc1OC (configuration not stated)	-7.5	x	x	x	x	x	x
O=C(O)c1ccccc1C1=Nc2ccc(O)cc2Oc2cc(O)ccc21	78.1*	110.9*	117.0*	-159.2	69.9*	-0.06	97.1*	Dye-only ctr=-27.1
CCn1c(SCC(=O)Nc2ccc(N3CCOCC3)cc2)nnc1-c1ccco1	27.1*	0.1	-4.4	4.8	-2.0	x	2.0
COC(=O)C[C@H]1C[C@H]2c3cc(NC(=O)Nc4ccc(C(F)(F)F)cc4)ccc3O[C@H]2[C@@H](CO)O1	-7.0	x	x	x	x	x	x
O=C(Nc1ccccc1F)c1ccc([N+](=O)[O-])s1	0.9	-0.9	1.9	3.6	-1.2	x	x

Screening results from PubChem BioAssay.
